{"source": "PubChem BioAssay AID488", "about": "(PCMD, 2006)", "note": "About 40 (0.06%) of roughly 62,000 compounds were called active. Cut-off read from the data, not from the text of the source: active = inhibition above about 22% (passing the limit was not always enough); inconclusive = no clear call, values can overlap the other calls. The entries come from a sample that favours actives as a whole.", "data": [{"biological_target": "Cathepsin B (Homo sapiens) (UniProt P07858)", "experiment": "cathepsin B inhibitors from pooled compounds, primary screen, biochemical, compound mixtures, AMC fluorescence (AID 488);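 note: 0% = enzyme without compound and 100% = no enzyme blank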", "details": "Purified cathepsin B, AMC dipeptide fluorescence, stronger effect = higher value,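 ten-compound pools at 5 µM per compound and 50 µM total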", "values": [{"smiles": "COc1ccc(S(=O)(=O)N2CCCCC2)cc1Br", "inhibition": "2.55% (inactive)"}, {"smiles": "COC(C)(C)[C@]12CC(O)(C(C)C)ON1[C@H]1CCCCC1N2O", "note": "(stereo partly specified)", "inhibition": "-3.22% (inactive)"}, {"smiles": "CSCCC(NC(=O)c1ccc(=O)n(C)n1)c1nc2ccccc2[nH]1", "note": "(stereo unspecified)", "inhibition": "-2.06% (inactive)"}, {"smiles": "O=C(COc1ccc(F)cc1)N(CC1=CCS(=O)(=O)C1)c1ccccc1", "inhibition": "-3.79% (inactive)"}, {"smiles": "COc1ccc(C)c(Cn2c(-c3nonc3N)nc3ccccc32)c1", "inhibition": "19.5% (inactive)"}, {"smiles": "CCc1ccccc1NC(=O)CSc1nnc([C@@H](NC(=O)OC(C)(C)C)C(C)C)o1", "inhibition": "5.22% (inactive)"}, {"smiles": "NC(=O)C1CCN(C(=O)c2ccc(C(F)(F)F)cc2)CC1", "inhibition": "-1.58% (inactive)"}, {"smiles": "Cc1c(C(=O)Nc2ccccc2Cl)oc2ccc(S(=O)(=O)N3CCC4(CC3)OCCO4)cc12", "inhibition": "6.83% (inactive)"}, {"smiles": "c1ccc2[nH]c(-c3nc4ccccc4[nH]3)nc2c1", "inhibition": "-5.47% (inactive)"}, {"smiles": "Cc1ccc(SCCN2C(=O)NC(C)(C)C2=O)cc1", "inhibition": "3.79% (inactive)"}, {"smiles": "O=C(OCc1ccccc1F)c1ccc2c(c1)OCCO2", "inhibition": "8.22% (inactive)"}, {"smiles": "Cc1ccc(S(=O)(=O)N(C)CC(=O)N2CCc3ccccc32)cc1", "inhibition": "-2.02% (inactive)"}, {"smiles": "O=C(/C=N/O)Nc1ccccc1", "inhibition": "3.15% (inactive)"}, {"smiles": "Cc1ccc2cccc(S(=O)(=O)N3CCN(c4ccccc4F)CC3)c2n1", "inhibition": "2.15% (inactive)"}, {"smiles": "COc1ccc(-c2ccnc(SCC(=O)N3CCOCC3)n2)cc1", "inhibition": "-0.81% (inactive)"}, {"smiles": "C=CCN(c1ccc(C(N)=O)cc1)S(C)(=O)=O", "inhibition": "1.82% (inactive)"}, {"smiles": "CCOc1ccc(NC(=O)CCS(=O)(=O)c2cccc3nsnc23)cc1", "inhibition": "1.87% (inactive)"}, {"smiles": "CCOC(=O)N1CCN(C(=O)c2ccc(S(=O)(=O)c3ccc(C)cc3)c(NC(C)=O)c2)CC1", "inhibition": "0.155% (inactive)"}, {"smiles": "COc1ccc2c(c1)C=CC1(O2)N(CCO)c2ccccc2C1(C)C", "note": "(stereo unspecified)", "inhibition": "2.88% (inactive)"}, {"smiles": "O=C(CN1C(=O)NC2(CCCCC2)C1=O)NCCC1=CCCCC1", "inhibition": "4.21% (inactive)"}, {"smiles": "COC(=O)C1=C(N)Oc2cc(C)oc(=O)c2C1c1cccnc1", "note": "(stereo unspecified)", "inhibition": "1.64% (inactive)"}, {"smiles": "Cc1ccccc1-c1nc(CS(=O)(=O)CC(=O)N2CCc3ccccc3C2)c(C)o1", "inhibition": "4.15% (inactive)"}, {"smiles": "CCN(CC)P(=O)(/C(Cl)=C\\Nc1c(C)n(C)n(-c2ccccc2)c1=O)N(CC)CC", "inhibition": "-1.45% (inactive)"}, {"smiles": "COc1ccccc1-n1cnc2cc(NS(=O)(=O)c3ccccc3)ccc21", "inhibition": "4.81% (inactive)"}, {"smiles": "COc1cccc(NS(=O)(=O)c2ccc3[nH]cc(C(=O)NCCCOC(C)C)c(=O)c3c2)c1", "inhibition": "5.5% (inactive)"}, {"smiles": "COc1ccc(C(=O)Nc2ccc3c(c2)OCO3)cc1OC", "inhibition": "1.18% (inactive)"}, {"smiles": "CCOC(=O)Cc1csc(NC(=O)CN(C)S(=O)(=O)c2ccc3c(c2)CCC(=O)N3)n1", "inhibition": "3.69% (inactive)"}, {"smiles": "CCOC(=O)COc1ccc(Cl)cc1C1NC(=O)NC(C)=C1C(C)=O", "note": "(stereo unspecified)", "inhibition": "-5.4% (inactive)"}, {"smiles": "O=C(NCc1ccco1)c1cc(-c2cccnc2)nc2ccc(Cl)cc12", "inhibition": "-4.83% (inactive)"}, {"smiles": "CC(=O)c1c(N2CCOCC2)nc(=S)n(Cc2ccccc2)c1C", "inhibition": "-2.31% (inactive)"}, {"smiles": "NC(=O)CSC1=Nc2ccccc2C2=NC(CCC(=O)NCc3ccc(F)cc3)C(=O)N12", "note": "(stereo unspecified)", "inhibition": "0.205% (inactive)"}, {"smiles": "Cc1ccc(C)c(S(=O)(=O)n2cnc3ccccc32)c1", "inhibition": "-4.15% (inactive)"}, {"smiles": "CC(=O)c1cc(-c2ccccc2)[nH]c1N1CCCC1", "inhibition": "2.3% (inactive)"}, {"smiles": "C=CCC(NCCCO)c1cccc(OC)c1OC", "note": "(stereo unspecified)", "inhibition": "0.355% (inactive)"}, {"smiles": "CCC1Oc2ccc(Cl)cc2N(CC(=O)O)C1=O", "note": "(stereo unspecified)", "inhibition": "4.82% (inactive)"}, {"smiles": "COCCCN(C(=O)Cn1ncc2c(=O)oc3ccc(C)cc3c21)C(C)c1ccncc1", "note": "(stereo unspecified)", "inhibition": "1.95% (inactive)"}, {"smiles": "CC(c1nnc(SCC(=O)Nc2sccc2C#N)n1-c1ccc(Cl)cc1)N(C)C", "note": "(stereo unspecified)", "inhibition": "5.86% (inactive)"}, {"smiles": "N#Cc1cccc(CSc2nnc(CCCO)n2-c2ccccc2)c1", "inhibition": "22% (inactive)"}, {"smiles": "c1csc(-c2cn3c(n2)SCC3)c1", "inhibition": "0.03% (inactive)"}, {"smiles": "CC1CCCN(Cc2nc3c(c(=O)n(C)c(=O)n3C)n2Cc2cccc3ccccc23)C1", "note": "(stereo unspecified)", "inhibition": "1.14% (inactive)"}, {"smiles": "CCCC(=O)C1=C(N(C)c2ccccc2)CC(C)(C)C(C(=O)OC)C1=O", "note": "(stereo unspecified)", "inhibition": "6.7% (inactive)"}, {"smiles": "CC(=O)Nc1cc(C(=O)O)ccc1S(=O)(=O)c1ccc(Cl)cc1", "inhibition": "-0.3% (inactive)"}, {"smiles": "CC(=O)Nc1ccc(S(=O)(=O)Nc2ccc(N3CCOCC3)c(F)c2)cc1", "inhibition": "1.35% (inactive)"}, {"smiles": "O=C(Cn1cnc2c(cnn2-c2ccc(F)cc2)c1=O)NCCc1ccccc1", "inhibition": "-5.56% (inactive)"}, {"smiles": "Cn1c(=O)n(C)c2cc(CNc3ccc(N4CCOCC4)c(C(=O)O)c3)ccc21", "inhibition": "-0.23% (inactive)"}, {"smiles": "COc1ccc(CCN2CNc3c(c(=O)n(C)c(=O)n3C)C2)cc1OC", "inhibition": "0.085% (inactive)"}, {"smiles": "COC(=O)Cn1c(=NC(=O)CSCC(=O)Nc2cc(C)on2)sc2ccccc21", "inhibition": "-5.38% (inactive)"}, {"smiles": "CCCn1c(SCC(=O)N2CCc3ccccc32)nnc1-c1ccncc1", "inhibition": "5.11% (inactive)"}, {"smiles": "C=C1c2cc(CC)ccc2NC(=O)N1c1ccc(C)cc1", "inhibition": "5.66% (inactive)"}, {"smiles": "C/C(Cl)=C\\Cn1c(Nc2cccc(C)c2)nc2c1c(=O)n(C)c(=O)n2C", "inhibition": "5.3% (inactive)"}, {"smiles": "CCn1c(COc2cccc(OC)c2)nnc1SCC(=O)N1CCOCC1", "inhibition": "2.62% (inactive)"}, {"smiles": "Cc1ccc(C(C(=O)NC2CCCC2)N(Cc2ccco2)C(=O)CCC(=O)Nc2ccccn2)cc1", "note": "(stereo unspecified)", "inhibition": "3.21% (inactive)"}, {"smiles": "COc1ccc(C(CC(=O)O)NC(=O)Cc2ccccc2)cc1", "note": "(stereo unspecified)", "inhibition": "-0.455% (inactive)"}, {"smiles": "Nc1nonc1-c1nc2ccccc2n1CCC(=O)O", "inhibition": "23.8% (inactive)"}, {"smiles": "Cc1cccc(NC(=O)C2CCN(S(=O)(=O)c3cccc4cccnc34)CC2)c1", "inhibition": "4.24% (inactive)"}, {"smiles": "Cn1c(=O)cc(SCC(=O)N2CCN(C(=O)c3ccco3)CC2)c2ccccc21", "inhibition": "2.19% (inactive)"}, {"smiles": "CCN(CC)S(=O)(=O)c1ccc2nc(COC(=O)c3n[nH]c4ccccc34)[nH]c2c1", "inhibition": "3.42% (inactive)"}, {"smiles": "CC1CCC(NC(=O)c2ccc(N3CCCC3=O)cc2)CC1", "note": "(stereo unspecified)", "inhibition": "-4.06% (inactive)"}, {"smiles": "COC(=O)c1ccc(CSc2nncn2C)cc1", "inhibition": "6.61% (inactive)"}, {"smiles": "CCCCn1c(CN2CCN(CCO)CC2)nc2ccccc21", "inhibition": "2.92% (inactive)"}, {"smiles": "CCCCn1c(CCCNC(=O)CC)nc2ccccc21", "inhibition": "1.44% (inactive)"}, {"smiles": "O=C(Cn1cnc2c(cnn2-c2ccccc2)c1=O)NCc1ccccc1", "inhibition": "-0.45% (inactive)"}, {"smiles": "O=C(NCCSc1ccccc1)c1ccco1", "inhibition": "5.3% (inactive)"}, {"smiles": "COc1ccccc1C(=O)C(O)c1ccccc1OC", "note": "(stereo unspecified)", "inhibition": "1.43% (inactive)"}, {"smiles": "COC(=O)Nc1ncc(CN2C(=O)c3ccccc3C2=O)s1", "inhibition": "-2.69% (inactive)"}, {"smiles": "Cc1cccc(OCc2nnc(SCn3nnc4ccccc4c3=O)o2)c1", "inhibition": "-0.48% (inactive)"}, {"smiles": "O=c1c2c(nc3n1CCCCC3)sc1c(O)cccc12", "inhibition": "5.69% (inactive)"}, {"smiles": "Cc1ccc(C(=O)NCC(=O)O)cc1S(=O)(=O)N1CCCCC1", "inhibition": "1.96% (inactive)"}, {"smiles": "O=C(Cn1c(-c2ccc(Cl)cc2)noc1=O)N1CCN(c2ccccc2F)CC1", "inhibition": "-2.31% (inactive)"}, {"smiles": "CCOc1ccc(N=C2SC(C(=O)O)CC(=O)N2C)cc1", "note": "(stereo unspecified)", "inhibition": "-1.85% (inactive)"}, {"smiles": "COC(=O)[C@H](CCSC)NC(=O)Nc1ccc(OC)cc1", "inhibition": "1.64% (inactive)"}, {"smiles": "CCNc1nc(SCCOc2ccccc2)nc(N(C)C)n1", "inhibition": "3.91% (inactive)"}, {"smiles": "O=C(NCc1ccc(Cl)c(Cl)c1)c1cccnc1", "inhibition": "-2.21% (inactive)"}, {"smiles": "Cn1cccc1Cc1nnc(SCC(=O)NCCc2ccccc2)n1-c1ccc(F)cc1", "inhibition": "4.42% (inactive)"}, {"smiles": "Cc1ccc(C(=O)Nc2ccc3c(c2)OCO3)cc1S(=O)(=O)N1CCCCC1", "inhibition": "62.7% (active)"}, {"smiles": "Cn1c2ccccc2c2c(C(=O)N3CCN(c4ccc(F)cc4)CC3)cn(C3CCCC3)c(=O)c21", "inhibition": "4.51% (inactive)"}, {"smiles": "C=CCn1c(SCc2csc(C)n2)nc2scc(-c3ccc(C)o3)c2c1=O", "inhibition": "5.42% (inactive)"}, {"smiles": "Cc1cc(/C=N/n2cnnc2)c(C)n1-c1ccc2ncccc2c1", "inhibition": "0.4% (inactive)"}, {"smiles": "Cc1ccc2cc3cc(C(=O)N4CCCCCC4)oc3nc2c1", "inhibition": "3.89% (inactive)"}, {"smiles": "COc1ccc(OC)c(CNC(=O)CCc2nc(-c3cccs3)no2)c1", "inhibition": "-0.11% (inactive)"}, {"smiles": "CC1=NCCN1S(=O)(=O)c1ccc(Br)c(C)c1", "inhibition": "-3% (inactive)"}, {"smiles": "CCc1ccc(-c2nnn(Cc3nc4ccccc4s3)n2)cc1", "inhibition": "4.33% (inactive)"}, {"smiles": "c1ccc2c(c1)OCC(c1nn3cnnc3s1)O2", "note": "(stereo unspecified)", "inhibition": "-2.62% (inactive)"}, {"smiles": "CCCNc1ncnc2sc(C)c(C)c12", "inhibition": "2.56% (inactive)"}, {"smiles": "CSc1ccc(Cl)c(C(=O)OCC(=O)N2CC(C)OC(C)C2)c1", "note": "(stereo unspecified)", "inhibition": "-10.2% (inactive)"}, {"smiles": "CCC(=O)N1CCc2cc(S(=O)(=O)NC(C(=O)N3CCc4ccccc4C3)C(C)C)ccc21", "note": "(stereo unspecified)", "inhibition": "15.3% (inactive)"}, {"smiles": "COC(=O)c1cc(OC)c(OC)cc1NC(=O)C1CCCO1", "note": "(stereo unspecified)", "inhibition": "-0.18% (inactive)"}, {"smiles": "CCOc1ccc(CC(=O)Nc2ccc(S(=O)(=O)Nc3cc(C)on3)cc2)cc1OCC", "inhibition": "3.38% (inactive)"}, {"smiles": "CN(C(=O)c1ccccn1)c1nnc(-c2ccccn2)s1", "inhibition": "4.35% (inactive)"}, {"smiles": "COc1ccc(CC(=O)c2ccc(O)cc2O)cc1OC", "inhibition": "-2.36% (inactive)"}, {"smiles": "C=CCn1c(=N)n(CC(O)COc2ccc(OC)cc2)c2ccccc21", "note": "(stereo unspecified)", "inhibition": "4.16% (inactive)"}, {"smiles": "COc1nc(NCc2ccc(Cl)cc2)nc(OC)n1", "inhibition": "6.46% (inactive)"}, {"smiles": "O=C1NC(Nc2nc3ccccc3s2)(C(F)(F)F)C(=O)N1C1CCCCC1", "note": "(stereo unspecified)", "inhibition": "1.35% (inactive)"}, {"smiles": "O=C(CN1CCOCC1)Nc1c2c(nc3c1CCC3)CCC2", "inhibition": "0.235% (inactive)"}, {"smiles": "O=C(NCCN1C(=O)C2C3C=CC(C3)C2C1=O)Nc1ccccn1", "note": "(stereo unspecified)", "inhibition": "7.59% (inactive)"}, {"smiles": "CCCC(=O)N1c2ccccc2NC2=C(C(=O)CCC2)C1c1ccc(F)cc1", "note": "(stereo unspecified)", "inhibition": "4.79% (inactive)"}]}]}
